From PubChem BioAssay come the findings set out here.

Test [1] in a line: EMT-state selective cytotoxicity in co-culture – imaging, PC-3E GFP, TEM4-18 mCherry, primary screen (AID 1345086).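 As to all read-outs here: cells exposed to compound for 72 h before imaging.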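 As to red/green cell ratio (normalised): normalised mesenchymal count divided by normalised epithelial count so high means epithelial killing.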 The settings on record: PC-3E GFP / TEM4-18 mCherry co-culture, imaging cell counts, at 1 µM; for red/green cell ratio (normalised): actives lie on both sides, counts scaled to control wells, 1 = unselective.
Test [2] can be described thus: viability loss in pontine glioma line – cell-based, SU-DIPG-XIII, MIPE4.0, CellTiter-Glo, qHTS, dose response (AID 1347061; cut-off not given, nearly all actives have AC50 up to about 37 µM;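 also: cells exposed to compound for 48 hours before readout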). The settings on record: CellTiter-Glo ATP luminescence.
Test [3] can be described thus: viability loss in pontine glioma line – cell-based, JHH-DIPG-1, MIPE4.0, CellTiter-Glo, qHTS, dose response (AID 1347062; cut-off not given, nearly all actives have AC50 up to about 27 µM;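 as to AC50: cells exposed to compound for two days before readout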). The settings on record: JHH-DIPG-1 viability, CellTiter-Glo ATP luminescence.
The nature of test [4]: viability loss in pontine glioma line – cell-based, SU-DIPG-IV, MIPE4.0, CellTiter-Glo, qHTS, dose response (AID 1347063; cut-off not given, nearly all actives have AC50 up to about 30 µM;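 also: compound exposure lasted 48 hours before the viability readout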). The conditions noted are these: CellTiter-Glo ATP luminescence.
Test [5] is described as follows: viability loss in pontine glioma line – cell-based, SU-DIPG-XIII, MIPE5.0, CellTiter-Glo, qHTS, dose response (AID 1347064; cut-off not given, nearly all actives have AC50 up to about 23 µM;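 as to AC50: cells exposed to compound for 48 hours before the viability read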). The settings on record: CellTiter-Glo ATP luminescence.
Test [6] is described as follows: viability loss in pontine glioma line – cell-based, SU-DIPG-XVII, MIPE5.0, CellTiter-Glo, qHTS, dose response (AID 1347060; cut-off not given, nearly all actives have AC50 up to about 26 µM;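 as to AC50: cells exposed to compound for 48 hours before viability readout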). The conditions noted are these: CellTiter-Glo ATP luminescence.
[7] abbreviates: measured here: epithelial PC-3E GFP cell survival.
The mark [8] stands for this setting: measured here: mesenchymal TEM4-18 mCherry cell survival.

“And” between values parts separate entries of the source, which are not always exact repeats. Identical values can stand only once. Results filed as inconclusive are left out. The source made the active and inactive calls.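 The calls were made as follows, unless noted: active = compounds killing one labelled cell type while sparing the other, by normalised counts and ratio limits, not self-fluorescent; inactive = the rest.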

Consider `Cn1c(=O)c2c(ncn2CC(O)CO)n(C)c1=O` (configuration not stated), for which the red/green cell ratio (normalised) in test [1] was 1.41 (inactive). Further, the values for the normalised cell number in test [1] (setting [7]) and in test [1] (setting [8]) were 0.78 and 1.1, respectively. The outcome in test [2], in test [3], in test [4] and in test [5] was inactive.
On to `COc1cc2c(N3CCN(C(=O)Nc4ccc(OC(C)C)cc4)CC3)ncnc2cc1OCCCN1CCCCC1`, for which, in test [1], the red/green cell ratio (normalised) was 1.13 (inactive). In addition, the normalised cell number in test [1] (setting [7]) came out at 1.09; in test [1] (setting [8]) it was 1.23. In addition, the result in test [6], in test [2] and in test [5] was inactive.
Turning to `NS(=O)(=O)c1cc2c(cc1Cl)NC(C(Cl)Cl)NS2(=O)=O` (configuration not stated), the red/green cell ratio (normalised) in test [1] was 1.22 (inactive). Moreover, the normalised cell number came to 0.88 in test [1] (setting [7]) and 1.08 in test [1] (setting [8]). Further, the call in test [6], in test [3] and in test [4] was inactive.
Turning to `CCCOc1ccc2nc(NC(=O)OC)[nH]c2c1`, the red/green cell ratio (normalised) in test [1] was 1.06 (inactive). The normalised cell number in test [1] (setting [7]) came out at 0.2; in test [1] (setting [8]) it was 0.21. Besides, the AC50 in test [6] is 0.372 µM (active); in test [5], 0.661 µM (active). Moreover, the call in test [2] was inactive.
`COc1ccc2c(c1)c(CC(=O)OCC(=O)O)c(C)n2C(=O)c1ccc(Cl)cc1`: the red/green cell ratio (normalised) in test [1] is 0.77 (inactive). Besides, the normalised cell number in test [1] (setting [7]) came out at 1.18; in test [1] (setting [8]), 0.91. The outcome in test [2], in test [3] and in test [4] was inactive.
Take `COc1ccnc(CS(=O)c2nc3ccc(OC(F)F)cc3[nH]2)c1OC` (configuration not stated): in test [1], the red/green cell ratio (normalised) was 1.07 (inactive). Besides, the figures for the normalised cell number in test [1] (setting [7]) and in test [1] (setting [8]) were 1.3 and 1.4, respectively. Also, the molecule was called inactive in test [6], in test [3], in test [4] and in test [5].
Regarding `O=c1oc2cc(O)ccc2s1`, the red/green cell ratio (normalised) in test [1] is 0.91 (inactive) and 0.99 (inactive). Moreover, the normalised cell number was 1.1 and 0.89 in test [1] (setting [7]); 1 and 0.88 in test [1] (setting [8]). The molecule was classed as inactive in test [2], in test [3], in test [4] and in test [5].
For the molecule `NCCCCCC(=O)O`, in test [1], the red/green cell ratio (normalised) was 0.92 (inactive). The normalised cell number in test [1] (setting [7]) turned out to be 1.31; in test [1] (setting [8]), 1.21. Further, the result in test [2], in test [3], in test [4] and in test [5] was inactive.
On to `Cc1cc2cc3c(C)cc(=O)oc3c(C)c2o1`, for which the red/green cell ratio (normalised) in test [1] was 0.99 (inactive). Further, the normalised cell number in test [1] (setting [7]) turned out to be 1.05; in test [1] (setting [8]), 1.04. Further, the outcome in test [6] and in test [5] was inactive. Further, the AC50 in test [4] is 20.9 µM (active).
On to `Nc1ncnc2c1ncn2[C@@H]1O[C@H](CO)[C@@H](O)[C@H]1O`, for which the red/green cell ratio (normalised) in test [1] is 1.15 (inactive). The normalised cell number in test [1] (setting [7]) amounted to 0.81; in test [1] (setting [8]), 0.94. Further, the AC50 in test [2] is 18.7 µM (active); in test [3], 0.935 µM (active).
On to `CC(C)(Sc1cc(C(C)(C)C)c(O)c(C(C)(C)C)c1)Sc1cc(C(C)(C)C)c(O)c(C(C)(C)C)c1`, for which the red/green cell ratio (normalised) in test [1] was 1.01 (inactive). In addition, the normalised cell number in test [1] (setting [7]) came to 1.14; in test [1] (setting [8]), 1.16. Also, the outcome in test [2], in test [3] and in test [4] was inactive.
For the molecule `Cn1c(=O)c2c(ncn2C)n(C)c1=O`, the red/green cell ratio (normalised) in test [1] is 0.97 (inactive). The normalised cell number in test [1] (setting [7]) stood at 1.17; in test [1] (setting [8]) it was 1.14. In addition, the result in test [2], in test [3] and in test [5] was inactive.
With `NC(=O)N/N=C/c1ccc([N+](=O)[O-])o1`, in test [1], the red/green cell ratio (normalised) was 1.13 (inactive). In addition, the normalised cell number in test [1] (setting [7]) came to 0.55; in test [1] (setting [8]), 0.62. Moreover, in test [2], the molecule was classed as inactive.
`S=P(N1CC1)(N1CC1)N1CC1`: the red/green cell ratio (normalised) in test [1] was 0.99 (inactive). Further, the normalised cell number in test [1] (setting [7]) and in test [1] (setting [8]) was 1.06 each time. Besides, the AC50 in test [6] is 20.9 µM (active). The molecule was classed as inactive in test [3] and in test [5].
As to `Cc1nnc(NS(=O)(=O)c2ccc(N)cc2)s1`, the red/green cell ratio (normalised) in test [1] is 1.39 (inactive). For the same molecule, the normalised cell number in test [1] (setting [7]) stood at 0.96; in test [1] (setting [8]) it was 1.33. The AC50 in test [2] is 20.9 µM (active); in test [3] it was 1.32 µM (active). The molecule was called inactive in test [5].
With `NC(=O)NO`, in test [1], the red/green cell ratio (normalised) is 1.09 (inactive). Also, the normalised cell number in test [1] (setting [7]) worked out at 1.01; in test [1] (setting [8]), 1.1. Moreover, the call in test [6] and in test [5] was inactive. The AC50 in test [3] was 0.526 µM (active); in test [4], 1.87 µM (active).
With `COc1cc(NS(=O)(=O)c2ccc(N)cc2)nc(OC)n1`, the red/green cell ratio (normalised) in test [1] was 1.12 (inactive). For the same molecule, the normalised cell number in test [1] (setting [7]) is 0.64; in test [1] (setting [8]), 0.72. Moreover, the molecule was classed as inactive in test [2], in test [3] and in test [4].
Consider `CC[N+](CC)(CC)CCOc1cccc(OCC[N+](CC)(CC)CC)c1OCC[N+](CC)(CC)CC`, for which the red/green cell ratio (normalised) in test [1] is 1.1 (inactive). In addition, the normalised cell number in test [1] (setting [7]) is 0.87; in test [1] (setting [8]), 0.96. The molecule was called inactive in test [2], in test [3] and in test [4].
For `COc1ccc2cc3[n+](cc2c1OC)CCc1cc2c(cc1-3)OCO2`, the red/green cell ratio (normalised) in test [1] is 0.81 (inactive). The normalised cell number in test [1] (setting [7]) stood at 0.85; in test [1] (setting [8]), 0.69. For the same molecule, the AC50 was 18.6 µM (active) in test [6], 4.18 µM (active) in test [3] and 16.6 µM (active) in test [5].
Regarding `CS(=O)(=O)c1ccc([C@@H](O)[C@@H](CO)NC(=O)C(Cl)Cl)cc1`, the red/green cell ratio (normalised) in test [1] was 0.94 (inactive). For the same molecule, the normalised cell number came to 1.12 in test [1] (setting [7]) and 1.06 in test [1] (setting [8]). The call in test [2], in test [3] and in test [4] was inactive.
Take `COC(=O)Nc1nc2ccc(Sc3ccccc3)cc2[nH]1`: the red/green cell ratio (normalised) in test [1] was 1.07 (inactive). Moreover, the normalised cell number in test [1] (setting [7]) stood at 0.25; in test [1] (setting [8]), 0.26. The AC50 in test [6] is 0.934 µM (active); in test [4], 2.64 µM (active).
Regarding `CCOC(=O)[C@H](CCc1ccccc1)N[C@@H](C)C(=O)N1CCC[C@H]1C(=O)O`, the red/green cell ratio (normalised) in test [1] was 0.88 (inactive). The normalised cell number in test [1] (setting [7]) was 1.12; in test [1] (setting [8]), 0.99. Besides, the molecule was classed as inactive in test [2], in test [3], in test [4] and in test [5].
As for `CCC[C@H](N[C@@H](C)C(=O)N1[C@H](C(=O)O)C[C@@H]2CCCC[C@@H]21)C(=O)OCC`, in test [1], the red/green cell ratio (normalised) was 1.01 (inactive). The normalised cell number in test [1] (setting [7]) and in test [1] (setting [8]) was 0.96 each time. In addition, the result in test [6] and in test [5] was inactive.
With `Nc1ccc(S(=O)(=O)Nc2ccccn2)cc1`, the red/green cell ratio (normalised) in test [1] is 1.49 (inactive). In addition, the normalised cell number in test [1] (setting [7]) is 0.99; in test [1] (setting [8]), 1.47. Besides, the call in test [2] and in test [3] was inactive.
As for `CCCc1cc(C(N)=S)ccn1`, in test [1], the red/green cell ratio (normalised) was 0.84 (inactive). The normalised cell number in test [1] (setting [7]) worked out at 1.14; in test [1] (setting [8]), 0.96. The molecule was called inactive in test [6], in test [3] and in test [5].
As for `Nc1nc(=S)c2[nH]cnc2[nH]1`, the red/green cell ratio (normalised) in test [1] is 1.29 (inactive). Also, the normalised cell number in test [1] (setting [7]) came out at 0.83; in test [1] (setting [8]), 1.07. Also, the AC50 was 0.59 µM (active) in test [6], 0.833 µM (active) in test [3], 7.43 µM (active) in test [4] and 2.35 µM (active) in test [5].
